Consider 7 compounds from PubChem BioAssay (NCATS).

Assay [1] concerns the target Lysosomal acid glucosylceramidase (Homo sapiens) (UniProt P04062). Briefly: Glucocerebrosidase-p2 (AID 348; in the data active = potency below about 10 µM; note: potency is the fitted concentration of half-maximal effect). Particulars: purified GBA, blue fluorogenic substrate, 40 min. A digest of the protocol: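 Compounds titrated from 0.6 nM upwards against 0.2 nM enzyme in pH 5.9 citric acid/KH2PO4, taurocholate, tween-20; blue fluorogenic substrate 80 uM, 40 min room temperature, stopped and read Ex 365/Em 440 for AC50.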

The nature of assay [2]: AP1 Signaling Pathway (AID 357).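 Note: ME-180 reporter cells stimulated with EGF at its EC50 level; % is set by controls: 0 for no effect and ±100 for the full control effect.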 The following applies: ME-180 AP-1-bla reporter, EGF-induced, beta-lactamase ratio, 5 h; at 7.69 µM (top of the series) unless noted. A digest of the protocol:
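Modulation of EGF-driven AP-1 transcription was assessed with a beta-lactamase reporter in ME-180 cells. Compound and EC50 EGF were co-incubated 5 hours at 37 °C before 2.5-hour CCF4 loading at room temperature and dual-emission reading.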

Assay [3] concerns the target Cytochrome P450 1A2 (Homo sapiens) (UniProt P05177). Briefly: p450-cyp1a2 (AID 410; calls by dose curve; note: potency is the fitted concentration of half-maximal effect). Particulars: recombinant CYP1A2, luciferin-ME demethylation, luminescence; series mostly up to 57 µM. A digest of the protocol:
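Luminescent readout of luciferin formed from Luciferin-ME by human CYP1A2; data normalized against complete inhibition by 57 uM furafylline. Enzyme 20nM, substrate 100uM at Km, 100mM KPO4 buffer, 60 min reaction at room temperature.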

Assay [4] can be described thus: Stat Signaling Pathway (AID 446).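 Note: ME-180 cervical cancer cells given 40 pM IL-6 alongside compound; SIE-controlled beta-lactamase reporter measured as 460/530 nm FRET emission ratio; % is set by controls: 0 for no effect and ±100 for the full control effect.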 The following applies: ME-180 SIE beta-lactamase reporter, IL-6 stimulated, 5 h; at 7.69 µM (top of the series) unless noted. A digest of the protocol: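 ME-180 cells carrying a SIE-driven beta-lactamase reporter are stimulated with 40 pM IL-6 for 5 h at 37C in the presence of compound. The 460/530 nm FRET substrate ratio is read after 2.5 h at RT. Data are normalised to 300 pM IL-6 and to 125 nM JAK inhibitor controls.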

The target of assay [5] is Glucocorticoid receptor (Homo sapiens) (UniProt P04150). Put plainly: GR-GFP Redistribution (AID 450;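 active = compounds whose dose series gives a full or clear partial fitted curve of increased nuclear translocation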; note: potency is the fitted concentration of half-maximal effect). Particulars: U2OS GR-GFP nuclear translocation, laser cytometry, 2 h.
Assay [6] has the same target. Put plainly: GR-EFC Redistribution (AID 451; calls by dose curve; note: potency is the fitted concentration of half-maximal effect). The following applies: CHO-K1 GR-EFC translocation, beta-gal luminescence, 2 h. A digest of the protocol: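 CHO-K1 cells stably expressing nuclear-localized β-gal enzyme acceptor and GR fused C-terminally to the enzyme donor fragment; ligand-driven nuclear translocation restores β-gal by complementation. Compounds titrated up to 46 uM final, 2 h at 37 °C; luminescence read.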

In assay [7] the target is Mitogen-activated protein kinase 10 (Mus musculus) (UniProt Q61831). Put plainly: JNK3 AlphaScreen Assay (AID 530).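 Note: kinase came from lysate of stimulated human HepG2 cells; signal reports phosphorylation of biotinylated GST-cJun 1-79 at Ser73 with 10 µM ATP; % is set by controls: 0 for no effect and ±100 for the full control effect.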 Particulars: JNK3 lysate, c-Jun phosphorylation; series mostly up to 57.1 µM. Summed up:
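Inhibitors reduce antibody binding to phosphorylated biotin-cJun, lowering AlphaScreen luminescence. Lysates from HepG2 cells pre-activated by IL-1beta plus TNF-alpha supplied JNK3; compounds were titrated.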
In general terms: Alpha assays give light when donor and acceptor beads are brought close together.

The target of assay [8] is 3',5'-cyclic-AMP phosphodiesterase 4B (Homo sapiens) (UniProt Q07343). Briefly: qHTS Assay for Inhibitors of PDE-IV (AID 607; active = well fitted activation curve with a large enough effect in the main read-out, with a control signal flat, not every such curve was filed as active; note: % of control where 0% means no effect). Particulars: HEK293 ACTOne CNG channel cells, membrane potential fluorescence; series mostly up to 22.9 µM. Summed up: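 HEK293 ACTOne cells with CNG channel (1000/well), endogenous PDE4; membrane potential dye, compounds up to 22.9 uM final. Fluorescence Ex 535/Em 590; RO 20-1724 (100 uM final) as reference.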

Assay [9] has as its target Cytochrome P450 3A4 (Homo sapiens) (UniProt P08684). Briefly: qHTS Assay for Inhibitors and Substrates of Cytochrome P450 3A4 (AID 884; active = well fitted curve in the direction sought with a large enough effect; an effect the other way counts as inactive or inconclusive; note: potency is the fitted concentration of half-maximal effect; nearly all actives have a fitted effect of over 50% in size). Particulars: recombinant CYP3A4, Luciferin-PPXE luminescence; series mostly up to 57.1 µM. Summed up: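 20 nM human CYP3A4 with 25 uM Luciferin-PPXE (at KM) in 200 mM KPO4, preincubated 10 min with compound; NADPH regeneration started a 60 min RT reaction. Luciferin detected by luminescence, normalized to 57 uM ketoconazole as full inhibition.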

For assay [10] the target is unchanged. Briefly: qHTS Assay for Activators of Cytochrome P450 3A4 (AID 885; active = well fitted curve in the direction sought with a large enough effect; an effect the other way counts as inactive or inconclusive; note: nearly all actives have a fitted effect of over 65% in size). The following applies: recombinant CYP3A4, Luciferin-PPXE luminescence, 60 min; series mostly up to 57.1 µM. A digest of the protocol:
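Human CYP3A4 (20 nM) with Luciferin-PPXE at 25 uM (its KM) in 200 mM KPO4; 10 min compound preincubation, then NADPH regeneration and 60 min reaction at RT. Luciferin read by luminescence; normalized to 57 uM ketoconazole full inhibition.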

In assay [11] the target is Cytochrome P450 2D6 (Homo sapiens) (UniProt P10635). Briefly: qHTS Assay for Inhibitors and Substrates of Cytochrome P450 2D6 (AID 891; active = well fitted curve in the direction sought with a large enough effect; an effect the other way counts as inactive or inconclusive; note: potency is the fitted concentration of half-maximal effect; nearly all actives have a fitted effect of over 60% in size). Particulars: recombinant CYP2D6, luciferin-ME EGE luminescence; series mostly up to 57.1 µM. Summed up:
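Human CYP2D6 (5 nM) with 30 uM Luciferin-ME EGE (at Km) in 100 mM KPO4, compound preincubated 10 min, then NADPH regeneration system for 60 min at room temperature. Luciferin read by luminescence; normalized to 1.43 uM quinidine.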

Assay [12] can be described thus: Confirmation and Secondary Assay for Modulators of Hemoglobin Beta Chain Splicing at IVS2 654 locus (AID 910; active = well fitted curve in the direction sought with a large enough effect; an effect the other way counts as inactive or inconclusive;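 note: per-well total GFP intensity by laser scanning cytometry after 2-day treatment; % of control where 0% means no effect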). Particulars: HeLa EGFP-654 splicing reporter, GFP fluorescence, 48 h; series mostly up to 38.3 µM. A digest of the protocol:
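HeLa cells stably carrying EGFP interrupted by mutant beta-globin IVS2-654 intron (CMV-driven) were treated with compound for 2 days at 37C; corrected splicing was scored as total peak GFP intensity per well (488 nm excitation, 500-520 nm emission).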

The nature of assay [13]: Confirmation and Secondary Assay for Modulators of Hemoglobin Beta Chain Splicing at IVS2 705 locus (AID 930; active = well fitted curve in the direction sought with a large enough effect; an effect the other way counts as inactive or inconclusive;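 note: HeLa cells stably expressing the EGFP-705 splicing reporter; % of control where 0% means no effect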). The following applies: HeLa EGFP-705 splicing reporter, GFP fluorescence, 48 h; series mostly up to 38.3 µM. A digest of the protocol:
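Restored EGFP fluorescence after 2-day compound exposure reports splicing correction in IVS2-705 EGFP reporter HeLa cells; positive control was 500 nM splice-blocking PNA oligo. Signal measured as well total peak GFP intensity (488 nm excitation).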

The nature of assay [14]: qHTS Assay for Lipid Storage Modulators (AID 1519; calls by dose curve). The following applies: Drosophila S3 cells, BODIPY lipid droplet/cell ratio, laser cytometry, cells loaded with oleic acid; for activity change, negative = inhibition: at 57.5 µM (top of the series). Summed up:
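Cells seeded at 5,000 per well were treated with compounds over a concentration series and loaded with oleic acid (400 uM, as added). Lipid droplet fluorescence (488 nm excitation, 500-530 nm channel) was read by laser-scanning cytometry and normalized to 20 uM Triacsin C.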
In general terms: Quantitative high-throughput screening tests each substance at several concentrations.

The target in assay [15] is Ubiquitin carboxyl-terminal hydrolase 1 (Homo sapiens) (UniProt O94782). Briefly: Inhibitors of USP1/UAF1: Pilot qHTS (AID 504865; active = well fitted curve in the direction sought with a large enough effect; an effect the other way counts as inactive or inconclusive;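 note: rhodamine fluorescence freed from ubiquitin-rhodamine substrate followed over time; top concentration of the series differs between compounds; % is set by controls: 0 for no effect and ±100 for the full control effect; nearly all actives have a fitted effect of over 35% in size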). The following applies: purified USP1/UAF1, Ub-rhodamine cleavage fluorescence; series mostly up to 54.9 µM. Summed up:
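USP1/UAF1 complex (1nM) preincubated with compound 15 min at room temperature, then Ub-Rho substrate (150nM final) added. Fluorescence read kinetically at 480/540 nm, 6 reads every 60 seconds. Buffer: 50mM HEPES pH 7.8, 0.5mM EDTA, 0.1 mg/ml BSA, 1mM TCEP, 0.01% Tween-20.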

The nature of assay [16]: Primary qHTS for small molecule stabilizers of the endoplasmic reticulum resident proteome: Secreted ER Calcium Modulated Protein (SERCaMP) assay (AID 1508630; active = well fitted curve in the direction sought with a large enough effect; an effect the other way counts as inactive or inconclusive; note: % is set by controls: 0 for no effect and ±100 for the full control effect). Particulars: SH-SY5Y GLuc-SERCaMP (Gaussia luciferase released on ER calcium loss) secretion, thapsigargin, luminescence; series mostly up to 38.4 µM. Summed up: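 GLuc-SERCaMP-expressing SH-SY5Y cells, pretreated 16 h with compound, are challenged with thapsigargin to empty ER calcium stores; after 4 h, coelenterazine is added directly to the medium and luminescence is imaged.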

The mark [17] stands for this setting: measured here: cell count channel max response.
Where [18] appears, read: measured here: lipid channel max response.

Results filed as inconclusive are left out. Activity calls are given as the source filed them. Unless noted, calls come from the whole dose curve; as a rule, active = well fitted curve in either direction with a large enough effect (not every such curve was filed as active); inconclusive = small, poorly fitted or top-dose-only effect, or another doubt; inactive = flat fitted curve, though single readings scatter.

Chain of 3',5'-cyclic-AMP phosphodiesterase 4B (Homo sapiens) (Q07343 whole entry, looked up): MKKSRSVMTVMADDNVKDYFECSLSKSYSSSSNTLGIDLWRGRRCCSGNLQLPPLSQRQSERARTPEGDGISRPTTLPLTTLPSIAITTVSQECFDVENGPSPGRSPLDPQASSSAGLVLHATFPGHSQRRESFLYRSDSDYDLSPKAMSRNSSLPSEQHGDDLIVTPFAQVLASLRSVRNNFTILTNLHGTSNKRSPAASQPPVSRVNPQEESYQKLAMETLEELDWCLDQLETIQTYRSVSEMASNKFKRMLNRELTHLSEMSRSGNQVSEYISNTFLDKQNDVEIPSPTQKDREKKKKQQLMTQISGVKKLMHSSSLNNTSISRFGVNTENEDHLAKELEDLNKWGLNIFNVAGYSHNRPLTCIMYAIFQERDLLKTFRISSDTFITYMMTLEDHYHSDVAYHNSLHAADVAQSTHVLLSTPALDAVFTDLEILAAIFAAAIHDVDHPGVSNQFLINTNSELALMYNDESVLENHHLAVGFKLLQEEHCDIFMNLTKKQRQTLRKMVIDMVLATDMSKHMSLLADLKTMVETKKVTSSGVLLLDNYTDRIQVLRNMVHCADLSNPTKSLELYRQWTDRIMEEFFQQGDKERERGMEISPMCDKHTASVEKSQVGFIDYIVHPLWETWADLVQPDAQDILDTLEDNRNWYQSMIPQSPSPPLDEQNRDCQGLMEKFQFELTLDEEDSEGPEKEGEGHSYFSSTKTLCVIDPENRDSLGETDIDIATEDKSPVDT
Chain of Cytochrome P450 1A2 (Homo sapiens) (P05177 whole entry, looked up): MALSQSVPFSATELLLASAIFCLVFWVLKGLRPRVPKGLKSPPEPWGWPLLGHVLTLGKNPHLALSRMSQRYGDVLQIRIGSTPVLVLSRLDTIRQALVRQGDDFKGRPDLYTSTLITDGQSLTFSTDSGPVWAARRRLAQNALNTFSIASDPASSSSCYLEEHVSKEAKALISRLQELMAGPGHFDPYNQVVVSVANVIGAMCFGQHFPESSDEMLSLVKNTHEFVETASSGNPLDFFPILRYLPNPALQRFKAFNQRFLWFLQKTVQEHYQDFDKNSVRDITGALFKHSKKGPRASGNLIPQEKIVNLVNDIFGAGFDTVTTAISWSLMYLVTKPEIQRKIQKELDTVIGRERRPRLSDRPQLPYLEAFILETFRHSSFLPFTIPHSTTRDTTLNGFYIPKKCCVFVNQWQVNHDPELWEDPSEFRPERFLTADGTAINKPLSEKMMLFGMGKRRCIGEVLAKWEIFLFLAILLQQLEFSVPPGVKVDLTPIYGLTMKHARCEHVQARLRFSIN
Chain of Glucocorticoid receptor (Homo sapiens) (P04150 whole entry, looked up, the tested form may be a part): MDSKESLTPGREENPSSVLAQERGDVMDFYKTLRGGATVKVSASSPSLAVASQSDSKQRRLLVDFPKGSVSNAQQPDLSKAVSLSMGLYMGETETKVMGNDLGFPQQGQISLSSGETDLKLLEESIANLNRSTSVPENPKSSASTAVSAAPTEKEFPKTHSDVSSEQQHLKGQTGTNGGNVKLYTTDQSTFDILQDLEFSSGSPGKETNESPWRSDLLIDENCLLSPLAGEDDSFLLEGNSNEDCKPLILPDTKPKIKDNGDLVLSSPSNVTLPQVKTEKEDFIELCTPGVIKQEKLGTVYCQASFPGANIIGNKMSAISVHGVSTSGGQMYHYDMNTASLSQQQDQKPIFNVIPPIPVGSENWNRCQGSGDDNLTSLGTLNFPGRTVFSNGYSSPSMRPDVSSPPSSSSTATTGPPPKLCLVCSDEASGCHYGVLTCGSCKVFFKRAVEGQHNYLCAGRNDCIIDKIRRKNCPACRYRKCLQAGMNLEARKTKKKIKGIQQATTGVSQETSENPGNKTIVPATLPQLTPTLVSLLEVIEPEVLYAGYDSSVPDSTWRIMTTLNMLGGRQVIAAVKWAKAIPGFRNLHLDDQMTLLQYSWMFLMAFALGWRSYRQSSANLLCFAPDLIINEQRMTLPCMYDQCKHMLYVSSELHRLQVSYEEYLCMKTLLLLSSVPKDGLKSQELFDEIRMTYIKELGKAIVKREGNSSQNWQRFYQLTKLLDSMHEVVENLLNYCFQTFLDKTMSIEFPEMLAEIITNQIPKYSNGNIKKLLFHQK
Chain of Lysosomal acid glucosylceramidase (Homo sapiens) (P04062 whole entry, looked up): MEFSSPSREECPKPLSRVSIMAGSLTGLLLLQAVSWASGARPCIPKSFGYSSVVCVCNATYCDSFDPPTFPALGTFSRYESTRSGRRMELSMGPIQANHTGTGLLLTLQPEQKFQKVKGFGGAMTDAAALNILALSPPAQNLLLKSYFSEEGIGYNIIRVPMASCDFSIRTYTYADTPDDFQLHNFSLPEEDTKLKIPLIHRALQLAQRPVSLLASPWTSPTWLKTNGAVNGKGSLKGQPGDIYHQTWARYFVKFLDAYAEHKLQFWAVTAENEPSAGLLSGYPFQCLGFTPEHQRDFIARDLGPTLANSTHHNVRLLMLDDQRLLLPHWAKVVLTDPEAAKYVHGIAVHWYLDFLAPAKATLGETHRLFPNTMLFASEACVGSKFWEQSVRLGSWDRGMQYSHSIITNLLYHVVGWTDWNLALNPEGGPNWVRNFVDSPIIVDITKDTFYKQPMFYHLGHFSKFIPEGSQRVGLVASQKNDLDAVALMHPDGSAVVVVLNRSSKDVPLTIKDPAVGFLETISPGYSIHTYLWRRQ
Chain of Cytochrome P450 3A4 (Homo sapiens) (P08684 whole entry, looked up): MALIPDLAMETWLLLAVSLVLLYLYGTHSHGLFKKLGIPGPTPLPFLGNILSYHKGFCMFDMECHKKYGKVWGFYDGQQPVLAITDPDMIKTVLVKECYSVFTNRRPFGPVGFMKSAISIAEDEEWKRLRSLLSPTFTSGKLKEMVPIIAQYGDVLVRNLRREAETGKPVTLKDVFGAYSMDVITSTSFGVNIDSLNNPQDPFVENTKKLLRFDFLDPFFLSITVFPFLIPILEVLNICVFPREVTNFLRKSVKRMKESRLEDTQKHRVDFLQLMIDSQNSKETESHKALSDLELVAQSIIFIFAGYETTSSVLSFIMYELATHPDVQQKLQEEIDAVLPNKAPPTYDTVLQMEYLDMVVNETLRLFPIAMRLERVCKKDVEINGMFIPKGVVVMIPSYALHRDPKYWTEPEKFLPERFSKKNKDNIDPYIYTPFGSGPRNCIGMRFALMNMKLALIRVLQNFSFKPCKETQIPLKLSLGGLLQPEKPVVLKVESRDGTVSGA
Chain of Cytochrome P450 2D6 (Homo sapiens) (P10635 whole entry, looked up): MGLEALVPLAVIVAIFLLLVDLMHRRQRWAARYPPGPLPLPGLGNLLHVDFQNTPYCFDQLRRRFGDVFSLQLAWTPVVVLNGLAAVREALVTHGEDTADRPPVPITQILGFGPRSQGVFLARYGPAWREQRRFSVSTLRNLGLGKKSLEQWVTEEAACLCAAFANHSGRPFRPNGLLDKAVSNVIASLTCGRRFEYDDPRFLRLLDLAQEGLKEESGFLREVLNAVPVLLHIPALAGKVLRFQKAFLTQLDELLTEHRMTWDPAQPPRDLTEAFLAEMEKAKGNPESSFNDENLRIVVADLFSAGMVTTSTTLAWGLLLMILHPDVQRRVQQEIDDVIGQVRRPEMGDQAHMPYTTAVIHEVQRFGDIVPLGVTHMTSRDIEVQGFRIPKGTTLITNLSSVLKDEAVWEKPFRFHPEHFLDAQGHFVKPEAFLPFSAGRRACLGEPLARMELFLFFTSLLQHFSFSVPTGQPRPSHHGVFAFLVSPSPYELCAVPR
Chain of Ubiquitin carboxyl-terminal hydrolase 1 (Homo sapiens) (O94782 whole entry, looked up): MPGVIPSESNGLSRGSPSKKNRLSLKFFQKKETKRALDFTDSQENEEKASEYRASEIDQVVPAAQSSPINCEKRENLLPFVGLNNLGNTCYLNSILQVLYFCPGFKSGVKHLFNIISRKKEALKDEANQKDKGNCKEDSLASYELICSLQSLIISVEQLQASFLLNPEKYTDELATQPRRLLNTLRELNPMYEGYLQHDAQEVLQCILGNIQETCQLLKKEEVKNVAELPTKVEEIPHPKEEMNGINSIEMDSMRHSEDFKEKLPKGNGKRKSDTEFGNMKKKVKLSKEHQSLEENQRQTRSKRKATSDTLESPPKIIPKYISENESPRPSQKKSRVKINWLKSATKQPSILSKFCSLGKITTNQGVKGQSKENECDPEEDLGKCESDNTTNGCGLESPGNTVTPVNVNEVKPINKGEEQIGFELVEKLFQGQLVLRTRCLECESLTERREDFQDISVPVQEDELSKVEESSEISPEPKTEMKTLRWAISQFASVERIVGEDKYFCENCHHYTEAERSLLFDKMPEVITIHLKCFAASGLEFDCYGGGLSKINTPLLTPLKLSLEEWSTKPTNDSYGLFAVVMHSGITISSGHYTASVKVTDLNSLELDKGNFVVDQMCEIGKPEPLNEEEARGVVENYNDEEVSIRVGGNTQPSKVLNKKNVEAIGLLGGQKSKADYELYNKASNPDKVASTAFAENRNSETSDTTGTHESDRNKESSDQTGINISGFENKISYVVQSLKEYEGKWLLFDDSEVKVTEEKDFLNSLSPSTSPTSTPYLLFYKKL

As to `CN(C)c1ccc(-c2nc(NCc3cccnc3)c3ccccc3n2)cc1`, the Potency was 9.34 µM (active) in assay [1]; 1.58 µM (active) in assay [3]; > 46 µM (inactive) in [5]; > 46 µM (inactive) in assay [6]; 2 µM (active) in assay [9]; 7.94 µM (active) in [11]. The values for the activity change, negative = inhibition in assay [2] and in [14] were -8.92% (inactive) and 8.26% (inactive), respectively. Further, the activity, negative = inhibition in assay [4] was 19.7% (inactive). Further, the Potency result in assay [7], in [8], in [10], in [12] and in assay [15] was “inactive” throughout. Moreover, the outcome in assay [13] and in assay [16] was inactive. Moreover, the max response was -14.2% in [14] (setting [17]) and -5.05% in [14] (setting [18]).
Turning to `Cc1noc(C)c1C(=O)N1CCC2(CCCN(Cc3ccc(C#N)cc3)C2)CC1`, the Potency in assay [1] is > 11.4 µM (inactive); in [6], > 46 µM (inactive). The values for the activity change, negative = inhibition in [2] and in [14] were 4.42% (inactive) and 6.31% (inactive), respectively. For the same compound, the Potency entry in [3], in assay [7] and in assay [8] was “inactive” throughout. For the same compound, the activity, negative = inhibition in [4] is 3.17% (inactive). The max response in [14] (setting [17]) was determined as 22.7%; in assay [14] (setting [18]), 33.4%. Moreover, the result in assay [16] was inactive.
Consider `CC(C)CN1CCC2(CC1)CCN(C(=O)c1cc(C(F)(F)F)cc(C(F)(F)F)c1)CC2`, for which the Potency is > 11.4 µM (inactive) in assay [1] and > 46 µM (inactive) in [6]. Further, the activity change, negative = inhibition in assay [2] is 3.4% (inactive); in assay [14] it was -2.84% (inactive). Moreover, the Potency result in [3], in [7] and in [8] was “inactive” each time. Moreover, in assay [4], the activity, negative = inhibition was 0.414% (inactive). Moreover, the max response is -18.2% in assay [14] (setting [17]) and -17.3% in assay [14] (setting [18]). Moreover, the result in assay [16] was inactive.
In the case of `CS(=O)(=O)N1CCC2(CCN(c3ccncc3)CC2)CC1`, the Potency is > 11.4 µM (inactive) in [1], 12.6 µM (active) in [3] and > 46 µM (inactive) in assay [6]. The activity change, negative = inhibition in assay [2] was -13.1% (inactive); in assay [14] it was 3.83% (inactive). Also, the activity, negative = inhibition in assay [4] is 0.543% (inactive). Further, the Potency entry in assay [7] and in assay [8] was “inactive” each time. Besides, the max response in [14] (setting [17]) came to 7.45%; in assay [14] (setting [18]), 13.6%. Besides, the outcome in assay [16] was inactive.
For the compound `CC(C)CN1CC2(CCN(C(=O)c3cccc(F)c3)CC2)C1`, the Potency in assay [1] was > 11.4 µM (inactive); in assay [6], > 46 µM (inactive). Moreover, the figures for the activity change, negative = inhibition in [2] and in [14] were 10.2% (inactive) and 2.36% (inactive), respectively. For the same compound, the Potency entry in [3], in assay [7] and in [8] was “inactive” in each case. The activity, negative = inhibition in assay [4] was -19.8% (inactive). For the same compound, the max response in assay [14] (setting [17]) was determined as 11.5%; in [14] (setting [18]), 16.2%. Besides, in assay [16], the result was inactive.
With `CC(C)CN1CCC2(CC1)CCN(C(=O)c1cccn1C)CC2`, the values for the Potency in assay [1] and in [6] were > 11.4 µM (inactive) and > 46 µM (inactive), respectively. Besides, the results for the activity change, negative = inhibition in assay [2] and in assay [14] were -13.5% (inactive) and 0.342% (inactive), respectively. In addition, the Potency entry in [3], in assay [7] and in [8] was “inactive” in each case. In assay [4], the activity, negative = inhibition is -4.86% (inactive). Moreover, the max response was -5.62% in assay [14] (setting [17]) and -4.46% in assay [14] (setting [18]). Besides, the result in assay [16] was inactive.
Consider `O=C(c1ccncc1)N1CCC2(CC1)CCN(c1ccccn1)CC2`, for which the Potency in [1] was > 11.4 µM (inactive); in [3], 12.6 µM (active); in [6] it was > 46 µM (inactive). Further, the results for the activity change, negative = inhibition in assay [2] and in [14] were 8.14% (inactive) and 6.99% (inactive), respectively. In addition, the activity, negative = inhibition in [4] was -1.09% (inactive). Further, the Potency result in [7] and in assay [8] was “inactive” throughout. The values for the max response in assay [14] (setting [17]) and in [14] (setting [18]) were 10.7% and 20.3%, respectively. The outcome in [16] was inactive.
